Where “and” joins values, the source holds several entries; their conditions need not be identical. Equal entries are not always repeated. Inconclusive results are not listed. Calls of active or inactive are those of the source. Unless noted, calls follow the shape of the dose curve; as a rule, active = well fitted curve in the direction sought with a large enough effect; inconclusive = small, poorly fitted or top-dose-only effect, or another doubt; inactive = no such curve, though single readings can be large; an effect the other way counts as inactive or inconclusive.
How the values were obtained:
[1] = biological target: Estrogen receptor (Homo sapiens) (UniProt P03372); experiment: qHTS assay for small molecule antagonists of estrogen receptor alpha signaling (AID 588513; active = well fitted curve in the direction sought with a large enough effect in the signal ratio, with a control signal flat, not every such curve was filed as active; the % refers to the signal ratio; also: % is scaled to controls: 0 for no effect and ±100 for the full control effect)
How it was run: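 Fluorescence from CCF4 substrate after 2 h at room temperature gave reporter activity; cells had been exposed to compound and 0.5nM 17-beta-estradiol for 18 h at 37 C. Hill-equation fitting yielded IC50 and maximal response.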

[2] = biological target: Estrogen receptor (Homo sapiens) (UniProt P03372); experiment: qHTS assay for small molecule agonists of estrogen receptor alpha signaling (AID 588514; calls by dose curve;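 also: 0% = vehicle only and 100% = reference agonist; nearly all actives have a fitted effect of over 70% in size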)
How it was run: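 Read-out: CCF4 fluorescence from a beta-lactamase reporter in ER-alpha-UAS-bla HEK 293 cells after 18 hrs of compound exposure at 37 C. Normalized to 20 nM 17-beta-estradiol (100%) and DMSO (0%).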

[3] = biological target: Glucocorticoid receptor (Homo sapiens) (UniProt P04150); experiment: qHTS assay for small molecule antagonists of glucocorticoid receptor signaling (AID 588533; active = well fitted inhibition curve with a large enough effect in the signal ratio, with a control signal flat, not every such curve was filed as active; the % refers to the signal ratio; also: % is scaled to controls: 0 for no effect and ±100 for the full control effect)
How it was run: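 Antagonist-mode qHTS: compound titrations added to GRE-bla HeLa cells, then dexamethasone 2 nM final; 18 h, 37 C. CCF4 FRET fluorescence normalized to dexamethasone and DMSO; IC50 from Hill fit.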

[4] = biological target: Peroxisome proliferator-activated receptor gamma (Homo sapiens) (UniProt P37231); experiment: qHTS assay for small molecule agonists of peroxisome proliferator-activated receptor gamma signaling (AID 588536; active = well fitted curve in the direction sought with a large enough effect in the signal ratio, with a control signal flat, not every such curve was filed as active; the % refers to the signal ratio;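 also: 0% = DMSO basal wells and 100% = rosiglitazone at 2 µM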)
How it was run: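 Cells were plated and held 6–6.5 h at 37 C, then compounds were added as a titration series. After a further 16 h, CCF4 dye was loaded for 2 h at room temperature and emission at 460/530 nm recorded.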

[5] = biological target: Peroxisome proliferator-activated receptor gamma (Homo sapiens) (UniProt P37231); experiment: qHTS assay for small molecule antagonists of peroxisome proliferator-activated receptor gamma signaling (AID 588537; active = well fitted inhibition curve with a large enough effect in the signal ratio, with a control signal flat, not every such curve was filed as active; the % refers to the signal ratio;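 also: reporter cells co-stimulated with 50 nM rosiglitazone agonist during compound treatment; % of control where 0% means no effect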)
How it was run: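 Read-out: CCF4 fluorescence (ex 405, em 460/530 nm) after 2 h at RT. Cells were HEK293 carrying a UAS-bla reporter and treated 16 h at 37 C with compound plus rosiglitazone (50 nM final). Normalized to rosiglitazone and DMSO.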

[6] = biological target: Vitamin D3 receptor (Homo sapiens) (UniProt P11473); experiment: qHTS assay for small molecule antagonists of vitamin D receptor signaling (AID 588541; calls by dose curve;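 also: receptor activated by calcitriol during compound treatment; series mostly up to about 77 µM; % is scaled to controls: 0 for no effect and ±100 for the full control effect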)
How it was run: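 VDR-UAS-bla HEK293T cells in 2% charcoal-stripped FBS were stimulated with 1-alpha,25-dihydroxyvitamin D3 (3 nM final) plus compound for 16 h at 37 C. The beta-lactamase CCF4 readout was normalized to 50 nM agonist and DMSO, and Hill fits gave IC50.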

[7] = qHTS assay for small molecule agonists of retinoid X receptor alpha signaling (AID 588544; calls by dose curve;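 as to activation: 0% = DMSO basal wells and 100% = reference agonist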); conditions: HEK293T RXRa-UAS-bla, beta-lactamase reporter, 18 h; 530 nm emission
[8] = biological target: Retinoic acid receptor RXR-alpha (Homo sapiens) (UniProt P19793); experiment: as above
[9] = biological target: Thyroid hormone receptor beta (Homo sapiens) (UniProt P10828); experiment: qHTS assay for small molecule agonists of thyroid hormone receptor beta signaling (AID 588545; calls by dose curve;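 also: 0% = DMSO only and 100% = 10 nM T3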)
How it was run: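 Beta-lactamase reporter activity under TR response element control is measured in HEK 293 cells after 18 hrs compound exposure. Signal is ratiometric CCF4 fluorescence, 460/530 nm.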

[10] = qHTS assay for small molecule antagonists of retinoid X receptor alpha signaling (AID 588546; active = well fitted inhibition curve with a large enough effect in the signal ratio, with a control signal flat, not every such curve was filed as active; the % refers to the signal ratio;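 also: cells stimulated with 9-cis-retinoic acid as agonist; % is scaled to controls: 0 for no effect and ±100 for the full control effect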); conditions: HEK293T RXRa-UAS-bla, beta-lactamase ratio, antagonist mode; measured here: W530 green channel, cytotoxicity proxy
How it was run: (§1)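 Beta-lactamase reporter inhibition, read as CCF4 fluorescence ratio (ex 405, em 460/530 nm) after 2 h at RT. HEK293T UAS-bla cells, 2500/well, were stimulated with 9-cis-RA at 500 or 100 nM final alongside test compound for 18 h at 37 C.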

[11] = biological target: Retinoic acid receptor RXR-alpha (Homo sapiens) (UniProt P19793); experiment: as above; conditions: HEK293T RXRa-UAS-bla, beta-lactamase ratio, antagonist mode
How it was run: as §1

[12] = qHTS assay for small molecule activators of the p53 signaling pathway (AID 651743; active = well fitted activation curve with a large enough effect in the signal ratio, not every such curve was filed as active; the % refers to the signal ratio; also: series mostly up to about 92 µM; % of control where 0% means no effect); conditions: HCT-116 p53RE-bla, beta-lactamase FRET ratio, 16 h; activation: stronger effect = higher value
How it was run: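 Reporter: beta-lactamase driven by p53 response elements, stably integrated in HCT-116 cells. Cells seeded at 4,000/well, 5 h preincubation, compound (DMSO) 16 h at 37 C; B/G FRET substrate 2 h RT; fluorescence intensity read.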

[13] = qHTS assay for environmental chemicals that activate the Aryl hydrocarbon Receptor (AhR) signaling pathway (AID 651777); conditions: 1A2-DRE human hepatoma cells, luciferase, 24 h; activation: stronger effect = higher value; also: % of control where 0% means no effect; nearly all actives have a fitted effect of over 15% in size
How it was run: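 Human hepatoma 1A2-DRE cells, stably carrying a dioxin response element and CYP1A2 promoter driving luciferase, were exposed to compounds for 24 hr at 37 C and 5% CO2. Luciferase signal was then read after 30 min One-Glo at room temperature.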

[14] = biological target: Peroxisome proliferator-activated receptor alpha (Homo sapiens) (UniProt Q07869); experiment: qHTS assay for small molecule agonists of the peroxisome proliferator-activated receptor alpha (PPARalpha) signaling pathway (AID 651778); conditions: PathHunter PPARalpha complementation, chemiluminescence, 6 h; max response: stronger effect = higher value; also: % of control where 0% means no effect
How it was run: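 Enzyme-fragment complementation assay in which ligand-bound PPARalpha translocates and forms an active enzyme that generates chemiluminescence. Cells were plated overnight, exposed to compound for 6 hr at 37 C, and then given detection reagent for 60 min at room temperature.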

[15] = qHTS assay for small molecule agonists of the antioxidant response element (ARE) signaling pathway measured by Nrf2-dependant transcriptional activity (AID 720636; active = well fitted curve in the direction sought with a large enough effect in the repeat runs; an effect the other way counts as inactive or inconclusive; also: % of control where 0% means no effect)
How it was run: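 ARE-luc HepG2 cells carrying an Nrf2-responsive luciferase reporter were plated in medium with 1% dialyzed FBS, left 6 hr at 37 C to attach, then exposed to compound for 16 hr. Luciferase luminescence was read after ONE-Glo addition.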

[16] = qHTS assay for small molecule agonists of the antioxidant response element (ARE) signaling pathway measured by Nrf2-dependant transcriptional activity - cell viability counter screen (AID 720653; active = well fitted curve in the direction sought with a large enough effect in the repeat runs; an effect the other way counts as inactive or inconclusive; also: % is scaled to controls: 0 for no effect and ±100 for the full control effect); conditions: ARE-bla HepG2 viability, CellTiter-Glo ATP luminescence, 16 h; max response: stronger effect = lower value
How it was run: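 ARE-bla HepG2 cells treated with compounds for 16 h at 37C; this counter screen measures viability as intracellular ATP by CellTiter-Glo luminescence after 30 min at room temperature.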

[17] = qHTS assay for cell viability of HEK293 cells (AID 743288); conditions: ATP luminescence (CellTiter-Glo), 18 h; max response: stronger effect = lower value; also: % is scaled to controls: 0 for no effect and ±100 for the full control effect; nearly all actives have a fitted effect of over 50% in size
How it was run: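 Viable-cell counts were inferred from luciferase-based ATP content in HEK293 cells seeded at 2,000/well, pre-incubated ≥5 h, then dosed with DMSO-solubilised compounds for 18 h at 37 C.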

[18] = qHTS assay for cell viability of the p53RE-bla HCT-116 cell line (AID 743292); also: % is scaled to controls: 0 for no effect and ±100 for the full control effect; nearly all actives have a fitted effect of over 55% in size
How it was run: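 CellSensor p53RE-bla HCT-116 cells, 4,000/well, preincubated 5 h at 37 C, then exposed to compounds in DMSO for 16 h at 37 C. Viability read as CellTiter-Glo luminescence (intracellular ATP) after 30 min at room temperature.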

[19] = biological target: Nuclear receptor subfamily 1 group I member 2 (Rattus norvegicus) (UniProt Q9R1A7); experiment: qHTS assay for small molecule activators of the rat pregnane X receptor (rPXR) signaling pathway (AID 651751; call rule not given here; also: 0% is about no effect); conditions: rPXR reporter cells, luciferase (One-Glo), 24 h
[20] = biological target: Peroxisome proliferator-activated receptor delta (Homo sapiens) (UniProt Q03181); experiment: qHTS assay for small molecule agonists of peroxisome proliferator-activated receptor delta signaling (AID 588534; calls by dose curve;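 also: 0% = DMSO basal wells and 100% = positive control agonist at 10 µM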)
How it was run: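 Titration series tested in agonist mode on beta-lactamase reporter cells; 18 hrs at 37 C after a 5 hr pre-incubation. Readout: CCF4 fluorescence, 2 hrs RT. Hill equation gives EC50 and maximal response.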

Peroxisome proliferator-activated receptor delta (Homo sapiens), sequence (Q03181 whole entry, looked up): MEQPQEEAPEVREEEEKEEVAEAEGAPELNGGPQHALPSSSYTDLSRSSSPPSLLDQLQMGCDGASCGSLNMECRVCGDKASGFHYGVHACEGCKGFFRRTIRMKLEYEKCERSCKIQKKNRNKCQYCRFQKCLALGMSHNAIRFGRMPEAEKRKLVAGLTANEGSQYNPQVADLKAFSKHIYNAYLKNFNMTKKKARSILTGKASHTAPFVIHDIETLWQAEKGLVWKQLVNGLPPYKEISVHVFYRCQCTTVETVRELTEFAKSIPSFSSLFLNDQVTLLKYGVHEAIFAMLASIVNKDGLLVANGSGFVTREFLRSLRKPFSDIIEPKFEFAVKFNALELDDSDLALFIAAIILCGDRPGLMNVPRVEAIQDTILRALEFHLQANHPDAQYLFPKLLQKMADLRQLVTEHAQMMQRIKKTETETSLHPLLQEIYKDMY
Nuclear receptor subfamily 1 group I member 2 (Rattus norvegicus), sequence (Q9R1A7 whole entry, looked up): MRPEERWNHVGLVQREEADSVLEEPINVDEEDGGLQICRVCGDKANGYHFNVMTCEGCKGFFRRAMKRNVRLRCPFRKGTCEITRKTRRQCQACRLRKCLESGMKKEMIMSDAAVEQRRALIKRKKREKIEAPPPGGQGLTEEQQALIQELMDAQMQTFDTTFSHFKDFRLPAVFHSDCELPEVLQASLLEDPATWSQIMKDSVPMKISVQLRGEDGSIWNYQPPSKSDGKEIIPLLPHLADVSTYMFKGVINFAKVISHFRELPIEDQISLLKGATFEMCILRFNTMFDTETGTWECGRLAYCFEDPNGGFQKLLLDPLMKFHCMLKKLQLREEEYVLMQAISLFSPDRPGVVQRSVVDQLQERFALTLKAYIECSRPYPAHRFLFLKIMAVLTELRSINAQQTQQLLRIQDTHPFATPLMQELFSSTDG
Thyroid hormone receptor beta (Homo sapiens), sequence (P10828 whole entry, looked up): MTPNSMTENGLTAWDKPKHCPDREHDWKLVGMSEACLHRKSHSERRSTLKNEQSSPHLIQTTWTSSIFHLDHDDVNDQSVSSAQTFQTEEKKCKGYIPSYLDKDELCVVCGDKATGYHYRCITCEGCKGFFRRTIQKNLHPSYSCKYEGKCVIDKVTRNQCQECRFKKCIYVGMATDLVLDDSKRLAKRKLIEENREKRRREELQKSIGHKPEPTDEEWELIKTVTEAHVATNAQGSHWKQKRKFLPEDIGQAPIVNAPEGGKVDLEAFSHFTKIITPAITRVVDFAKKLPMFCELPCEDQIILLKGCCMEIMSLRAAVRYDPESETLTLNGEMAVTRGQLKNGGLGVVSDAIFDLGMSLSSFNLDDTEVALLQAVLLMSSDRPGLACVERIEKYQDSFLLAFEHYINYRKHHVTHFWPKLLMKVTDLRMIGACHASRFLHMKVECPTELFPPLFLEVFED
Peroxisome proliferator-activated receptor alpha (Homo sapiens), sequence (Q07869 whole entry, looked up, the tested form may be a part): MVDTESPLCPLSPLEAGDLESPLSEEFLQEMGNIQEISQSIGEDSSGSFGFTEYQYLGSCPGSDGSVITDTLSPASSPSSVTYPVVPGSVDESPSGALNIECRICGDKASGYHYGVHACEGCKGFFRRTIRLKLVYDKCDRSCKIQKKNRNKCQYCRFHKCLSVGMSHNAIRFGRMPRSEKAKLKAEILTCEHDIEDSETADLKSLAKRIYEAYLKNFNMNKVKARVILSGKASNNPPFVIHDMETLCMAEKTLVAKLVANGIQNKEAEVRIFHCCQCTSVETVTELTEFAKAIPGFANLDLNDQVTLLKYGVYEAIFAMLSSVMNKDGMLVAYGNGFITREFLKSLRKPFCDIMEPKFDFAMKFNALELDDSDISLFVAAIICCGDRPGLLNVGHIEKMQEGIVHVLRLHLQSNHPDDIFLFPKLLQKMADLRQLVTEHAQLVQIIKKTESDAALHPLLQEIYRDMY
Vitamin D3 receptor (Homo sapiens), sequence (P11473 whole entry, looked up): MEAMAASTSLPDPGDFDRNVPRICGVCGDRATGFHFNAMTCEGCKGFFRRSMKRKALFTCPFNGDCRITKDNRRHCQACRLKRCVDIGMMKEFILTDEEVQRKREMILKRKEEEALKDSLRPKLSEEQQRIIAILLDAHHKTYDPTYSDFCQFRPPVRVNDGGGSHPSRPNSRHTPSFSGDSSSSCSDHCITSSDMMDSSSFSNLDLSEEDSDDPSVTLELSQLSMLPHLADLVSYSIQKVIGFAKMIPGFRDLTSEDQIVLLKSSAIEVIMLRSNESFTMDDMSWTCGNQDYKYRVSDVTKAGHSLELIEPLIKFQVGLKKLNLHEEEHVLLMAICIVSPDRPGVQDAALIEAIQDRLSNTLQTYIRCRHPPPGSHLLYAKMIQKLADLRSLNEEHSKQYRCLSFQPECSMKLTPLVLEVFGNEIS
Glucocorticoid receptor (Homo sapiens), sequence (P04150 whole entry, looked up): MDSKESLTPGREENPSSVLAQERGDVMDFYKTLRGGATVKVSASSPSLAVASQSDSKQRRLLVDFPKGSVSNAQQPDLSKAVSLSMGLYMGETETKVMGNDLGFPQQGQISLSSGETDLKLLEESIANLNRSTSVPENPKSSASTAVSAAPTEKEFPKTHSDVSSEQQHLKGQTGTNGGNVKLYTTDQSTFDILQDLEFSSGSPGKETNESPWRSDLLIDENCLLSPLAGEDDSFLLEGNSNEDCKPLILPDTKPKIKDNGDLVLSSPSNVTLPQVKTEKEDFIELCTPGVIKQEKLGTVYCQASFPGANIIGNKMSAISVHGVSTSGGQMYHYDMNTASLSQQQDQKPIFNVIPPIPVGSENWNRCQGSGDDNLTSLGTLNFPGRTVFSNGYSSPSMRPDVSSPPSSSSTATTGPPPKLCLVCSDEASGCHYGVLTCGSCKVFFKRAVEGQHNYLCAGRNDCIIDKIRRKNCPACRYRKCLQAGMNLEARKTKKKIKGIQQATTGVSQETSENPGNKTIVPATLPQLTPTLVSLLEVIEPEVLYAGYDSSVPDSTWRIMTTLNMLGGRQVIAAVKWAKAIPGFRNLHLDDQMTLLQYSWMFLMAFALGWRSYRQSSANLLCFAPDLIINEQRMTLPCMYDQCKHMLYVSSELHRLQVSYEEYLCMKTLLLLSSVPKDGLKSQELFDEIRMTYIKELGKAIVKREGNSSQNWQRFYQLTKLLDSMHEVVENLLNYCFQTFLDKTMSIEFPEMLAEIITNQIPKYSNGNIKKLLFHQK
Retinoic acid receptor RXR-alpha (Homo sapiens), sequence (P19793 whole entry, looked up): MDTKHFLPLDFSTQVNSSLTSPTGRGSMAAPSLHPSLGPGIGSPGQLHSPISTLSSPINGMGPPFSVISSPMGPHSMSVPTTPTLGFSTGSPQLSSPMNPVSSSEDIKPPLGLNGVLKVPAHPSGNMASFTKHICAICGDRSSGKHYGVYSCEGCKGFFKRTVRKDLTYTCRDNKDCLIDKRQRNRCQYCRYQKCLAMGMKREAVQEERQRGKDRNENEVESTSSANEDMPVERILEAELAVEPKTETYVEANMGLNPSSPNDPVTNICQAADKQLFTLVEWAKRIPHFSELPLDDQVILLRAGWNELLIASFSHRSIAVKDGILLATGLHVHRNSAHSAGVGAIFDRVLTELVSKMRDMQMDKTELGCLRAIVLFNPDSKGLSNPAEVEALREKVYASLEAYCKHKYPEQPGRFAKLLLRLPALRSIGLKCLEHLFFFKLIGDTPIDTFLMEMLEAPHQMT
Peroxisome proliferator-activated receptor gamma (Homo sapiens), sequence (P37231 whole entry, looked up): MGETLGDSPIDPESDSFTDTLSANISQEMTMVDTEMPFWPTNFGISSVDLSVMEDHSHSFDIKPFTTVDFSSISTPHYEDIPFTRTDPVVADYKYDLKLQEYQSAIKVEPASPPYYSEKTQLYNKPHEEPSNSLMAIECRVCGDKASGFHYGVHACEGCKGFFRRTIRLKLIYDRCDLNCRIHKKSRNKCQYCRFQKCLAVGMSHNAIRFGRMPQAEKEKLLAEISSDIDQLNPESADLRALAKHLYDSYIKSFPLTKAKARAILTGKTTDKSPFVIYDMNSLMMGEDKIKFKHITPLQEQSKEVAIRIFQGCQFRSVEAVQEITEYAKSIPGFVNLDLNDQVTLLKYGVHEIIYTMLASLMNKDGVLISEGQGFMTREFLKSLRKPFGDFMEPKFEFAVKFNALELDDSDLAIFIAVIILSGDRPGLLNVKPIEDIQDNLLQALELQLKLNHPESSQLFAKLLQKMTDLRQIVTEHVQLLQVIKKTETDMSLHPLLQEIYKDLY
Estrogen receptor (Homo sapiens), sequence (P03372 whole entry, looked up): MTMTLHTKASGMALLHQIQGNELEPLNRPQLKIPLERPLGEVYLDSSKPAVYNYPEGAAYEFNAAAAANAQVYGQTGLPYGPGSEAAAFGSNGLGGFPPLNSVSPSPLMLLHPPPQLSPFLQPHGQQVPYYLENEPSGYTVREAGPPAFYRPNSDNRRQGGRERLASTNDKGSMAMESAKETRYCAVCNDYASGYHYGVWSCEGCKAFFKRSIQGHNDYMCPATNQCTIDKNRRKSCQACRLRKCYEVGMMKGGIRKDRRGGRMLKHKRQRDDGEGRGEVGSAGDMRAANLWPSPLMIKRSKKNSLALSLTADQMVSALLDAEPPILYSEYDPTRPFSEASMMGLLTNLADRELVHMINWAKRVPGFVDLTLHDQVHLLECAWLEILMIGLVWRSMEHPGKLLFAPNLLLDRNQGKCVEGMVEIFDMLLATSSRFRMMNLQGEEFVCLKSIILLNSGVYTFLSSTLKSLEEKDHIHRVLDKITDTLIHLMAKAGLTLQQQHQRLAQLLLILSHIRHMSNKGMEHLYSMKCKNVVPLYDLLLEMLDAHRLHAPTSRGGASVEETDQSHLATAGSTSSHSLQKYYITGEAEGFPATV

C/C(=N\NC(=O)Nc1cc(F)cc(F)c1)c1ncccc1C(=O)O
-5.57% and -1.16%: max response [10]
4% and -10.7%: max response [7]
inactive: Potency [1] | Potency [2] | Potency [3] | Potency [4] | Potency [5] | Potency [6] | Potency [8] | Potency [9] | max response [11] -18.2% and 0.0153% | activation [12] -1.04% and 1.35% | activation [13] 0.312% and 2.08% | max response [14] 0.136% and -0.453% | Potency [15] | max response [16] -4.25% and -0.19% | max response [17] -5.69% and -3.6% | Potency [18] | max response [19] -0.995% and 1.1%

Clc1ccc([C@]2(Cn3cncn3)C[C@H](Br)CO2)c(Cl)c1
-15.4% and -0.171%: max response [10]
-0.873% and 8.46%: max response [7]
inactive: Potency [1] | Potency [2] | Potency [3] | outcome [20] | Potency [4] | Potency [5] | Potency [6] | Potency [8] | Potency [9] | max response [11] -14.1% and -9.34% | activation [12] -0.748% and 2.17% | activation [13] -0.98% and 1.78% | max response [14] -0.439% and 5.59% | Potency [15] | max response [16] -1.87% and -2% | max response [17] -7.75% and -8.79% | Potency [18]

COCC(=O)N(c1c(C)cccc1C)[C@H](C)C(=O)OC
-4.91%: max response [10]
inactive: Potency [1] | Potency [2] | outcome [20] | Potency [4] | Potency [5] | Potency [6] | Potency [8] | max response [11] -14.1% | activation [12] -0.822% | activation [13] 1.21% | max response [14] -0.29% | Potency [15] | max response [16] -2.34% | max response [17] -1.89% | Potency [18] | max response [19] -0.694%
-8.28%: max response [7]

CC(Oc1cc(Cl)c(Cl)cc1Cl)C(=O)O (stereo unspecified)
inactive: Potency [1] | Potency [2] | Potency [3] | outcome [20] | Potency [5] | Potency [6] | Potency [8] | max response [11] 1.54% | activation [13] 2.71% | max response [14] -0.109% | Potency [15] | max response [16] 15.3% | max response [17] 0.242% | Potency [18] | max response [19] 2.63%
-19.8%: max response [10]

CNC(=O)O/N=C(\SC)C(=O)N(C)C
inactive: Potency [1] | outcome [20] | Potency [4] | Potency [6] | Potency [8] | Potency [9] | max response [11] -20.9% | activation [12] 2.97% | max response [14] 0.554% | Potency [15] | max response [17] -24.8% | Potency [18] | max response [19] -0.972%
-5.53%: max response [10]

CC(C)(C#N)N=NC(C)(C)C#N
-3.46%: max response [7]
inactive: Potency [1] | Potency [2] | Potency [3] | outcome [20] | Potency [4] | Potency [6] | Potency [8] | max response [11] -0.927% | activation [12] -7.6% | activation [13] 3.1% | max response [14] -0.208% | Potency [15] | max response [16] -0.383% | max response [17] -5.77% | Potency [18] | max response [19] 0.774%
-2.24%: max response [10]

C=CC(=O)NCO
-12.6% and -9.15%: max response [7]
-9.77% and -7.1%: max response [10]
inactive: Potency [1] | Potency [3] | outcome [20] | Potency [4] | Potency [5] | Potency [6] | Potency [9] | max response [11] 4.89% and 0.243% | activation [12] 0.261% and -0.511% | activation [13] 0.0723% and 1.42% | max response [14] -1.6% and -1.01% | Potency [15] | max response [16] -3.08% and -9.83% | Potency [18] | max response [19] 3.28% and -7.26%

COP(=O)(OC)O/C(C)=C/C(=O)N(C)C
inactive: Potency [1] | Potency [2] | outcome [20] | Potency [4] | Potency [6] | Potency [8] | max response [11] -0.431% | activation [12] -0.0413% | activation [13] 1.01% | max response [14] -1.78% | Potency [15] | max response [16] 15.8% | max response [17] 2.37% | Potency [18] | max response [19] 1.37%
-0.0825%: max response [7]
0.42%: max response [10]

CCCCC(C#N)(Cn1cncn1)c1ccc(Cl)cc1 (stereo unspecified)
3.82%: max response [7]
inactive: Potency [1] | Potency [2] | Potency [3] | outcome [20] | Potency [4] | Potency [8] | Potency [9] | max response [11] 3.27% and 4.81% | activation [12] -3.98% | activation [13] -0.211% | max response [14] -2.63% and 1.11% | Potency [15] | max response [16] 0.943% and -1.27% | max response [17] -11.8% and -12.8% | Potency [18]
7.2% and 4.81%: max response [10]

O=[As](O)(O)O
inactive: Potency [1] | Potency [3] | outcome [20] | Potency [4] | Potency [6] | Potency [8] | Potency [9] | max response [11] -6.13% | activation [12] -0.546% | activation [13] -0.386% | max response [14] 0.0106% | max response [16] -8.77% | max response [17] -4.83% | Potency [18] | max response [19] -1.48%
-18.2%: max response [7]
-3.47%: max response [10]

CCOP(=O)(OCC)SCSCC
inactive: Potency [1] | Potency [3] | outcome [20] | Potency [4] | Potency [5] | Potency [6] | Potency [8] | Potency [9] | max response [11] -5.71% | activation [12] 4.72% | activation [13] 0.0868% | max response [14] -4.89% | Potency [15] | max response [16] 2.19% | max response [17] -3.03% | Potency [18] | max response [19] -5.9%
-15.2%: max response [10]
-4.7%: max response [7]

Source: PubChem BioAssay (NCATS)
